Values joined by “and” are separate entries in the source; they are usually repeats but may differ in a detail not shown here. Equal entries are not always repeated. Compounds without any hit were thinned out: in the full panel of roughly 83,000, 20% have a hit.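 Growth was measured after 48 h exposure to one concentration of compound in 96-well plates. Values under 10 count as active.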 Active and inactive are the calls of the source.

This experiment deals with MOLT-4 leukemia. Description: NCI-60 one-dose screen, 48 h (100 = growth as untreated, 0 = no growth, -100 = all killed). Conditions: 10 µM unless noted. The procedure: Growth inhibition of the MOLT-4 human tumor cell line is measured as a screen for anti-cancer activity. Cells are grown in 96 well plates and exposed to the test compound for 48 hours. Compounds are tested at a single concentration, which is 10^-5 M for most compounds. The reported endpoint is percent growth (GI% or GIPRCNT), where numbers from 0 - 100% represent growth inhibition, and numbers from -100% - 0 represent cell death. For example, a value of 40 represents 60% growth inhibition. A value of 0 means no net growth occurred over the course of the experiment. A value of -40 indicates 40% of cells at the beginning of the experiment died by the end of the experiment. A value of -100 means all cells are dead at the end of the experiment.
NCI-60 Human Tumor Cell Lines Screen was performed using the standard one-dose NCI protocol, which is described in more detail at https://dtp.cancer.gov/discovery_development/nci-60/default.htm.
Compounds with GIPRCNT values below 10 were considered active. Activity score was based on GIPRCNT using the following formula: […]
Score is 0 for GIPRCNT values of 100 or above, 50 for GIPRCNT values of 0, and 100 for GIPRCNT values of -100.
Take `Cc1cc[c-]cc1.Fc1c[c-]c(-c2ccccn2)c(F)c1.[Pt+2].c1ccc([PH+](c2ccccc2)c2ccccn2)cc1`: the growth is 26% (inactive).
For `Cc1ccccc1-n1c(/C=C\c2ccccn2)nc2ccccc2c1=O`, the growth is 32.7% (inactive).
Consider `C[C@]12CC[C@@H](OC(=O)N(CCCl)N=O)C[C@@H]1CC[C@@H]1[C@@H]2CC[C@]2(C)C(=O)CC[C@@H]12`, for which the growth was 29.1% (inactive).
For `c1ccc2c(c1)O[As](O[As]1Oc3ccccc3O1)O2` the value was 19.2% (inactive); for `CCN1C(=O)CC(=O)N(CC)C1=S`, 109% (inactive); for `O=[N+]([O-])c1c(Cl)cc(Cl)c([N+](=O)[O-])c1Cl`, 80.8% (inactive).
For `CC1=C([Te]c2ccccc2)C(=O)c2ccccc2C1=O` the value was 31.4% (inactive); for `COc1cc2c(c(OC)c1OC)-c1ccc(O)cc1[C@@H](NC(C)=O)CC2`, 34.5% (inactive) and -8.23% (active); for `CO/N=C1\CC[C@]2(C)[C@H]3CC[C@]4(C)C(=O)CC[C@H]4[C@@H]3C[C@@H]3SC(N)=N[C@@]32C1`, 86.1% (inactive).
For `CC1(C)N(Nc2ccccc2)C(=O)C2CCCN21` (stereo not given) the value was 15.1% (inactive); for `O=C1C=C(N2CC2)c2ccccc2C1=O`, 5.2% (active); for `c1ccc2c(c1)sc1ccccc12`, 104% (inactive).
As to `CC1=CC(=O)CCC12CCOC2=O` (stereo not given), the growth was 107% (inactive).
As to `O=C(NC(Cl)=C(Cl)Cl)P(=O)(c1ccccc1)c1ccccc1`, the growth was 87.1% (inactive).
As for `ClC1OC(Cl)(Cl)C(Cl)(Cl)OC1(Cl)Cl` (stereo not given), the growth is 97.1% (inactive).
As to `N#CC(NC(=O)CCl)=C(Cl)Cl`, the growth was -33.6% (active).
The same measure for `C[C@]12CCC3[C@@H](C[C@@H]4SC(Nc5ccccc5)=N[C@@]45CC(=O)CC[C@]35C)[C@@H]1CCC2=O` (stereo not given in full): -5.8% (active); for `CCOP(=O)(OCC)C(=O)N(CC)CC`: 114% (inactive); for `CC1(C)S[C@H]2CC[C@H]3OC(=O)[C@@H]1N23`: 75.1% (inactive).
`Cc1cc[n+](CCc2ccccc2)cc1`: the growth was 90.4% (inactive) and 101% (inactive).
On to `NC(=O)Oc1cc(OC(N)=O)cc(N(CCCl)CCCl)c1`, for which the growth is 13.1% (inactive).
With `CN(C)c1ccc([N+](=O)[O-])c([N+](=O)[O-])c1`, the growth was 107% (inactive) and 100% (inactive).
On to `Oc1ccc(O)c(Cl)c1`, for which the growth was 65.6% (inactive) and 105% (inactive).
Turning to `CCCCOC(N)=O`, the growth is 96.8% (inactive).
For `COc1ccc(CN)cc1OC` the value was 112% (inactive) and 95.2% (inactive); for `CC(Oc1ccc(-c2ccccc2)cc1)C(=O)O` (stereo not given), 104% (inactive).
For the molecule `CN(C)C(=S)SSC(=S)N(C)C`, the growth was 92.3% (inactive).
The same measure for `CN1C2CCC1[C@@H](COC(=O)c1ccccc1)[C@@H](O)C2` (stereo not given in full): 97.8% (inactive); for `OCCNC1CCCCC1`: 89.2% (inactive); for `S=P(SP(=S)(c1ccccc1)c1ccccc1)(c1ccccc1)c1ccccc1`: 98.3% (inactive).
As to `O=C(O)C(F)F`, the growth is 102% (inactive).
As for `C/C(=C(\c1ccc(OCCN2CCOCC2)cc1)c1ccc(OC(=O)Cc2ccccc2)cc1)c1ccc(Cl)cc1`, the growth was 56.3% (inactive).
For the molecule `COc1cc(/C=C\[N+](=O)[O-])ccc1OCc1ccccc1`, the growth was 1.1% (active).
Take `O=c1c2ccccc2nc(-c2ccccc2Cl)n1-c1nnc(C(F)(F)F)s1`: the growth was 3.92% (active).
For `Cc1cc(Br)c([N+](=O)[O-])cc1[N+](=O)[O-]` the value was 71.1% (inactive).
For `CCOC(=O)c1ccccc1C(=O)OCC` the value was 101% (inactive); for `CCCC1CCCCC12C(=O)NC(=O)NC2=O` (stereo not given), 110% (inactive) and 97.1% (inactive).
As to `C[N+]12CCC34C5=CC(=O)C(=O)C=C5[N+]5(C)C(=O)CC6OCC=C(C1)C(CC32)C6C45` (stereo not given), the growth was 102% (inactive).
Take `O=NN(c1ccccc1)c1ccccc1`: the growth is 114% (inactive).
On to `O=S1(=O)OCCO1`, for which the growth is 114% (inactive).
